Measured values reported in PubChem BioAssay AID1159580 (chemical genetic matrix, 2015).
Where “and” joins values, the source holds several entries; their conditions need not be identical. Identical values can stand only once. Hit rate of the full screen: of about 5,500 compounds, about 2,000 (36%) were called active. Roughly 18% stayed inconclusive and do not appear here. Rule as the data show it: active = normalized growth mostly below about 0.91 (no sharp cut-off); inconclusive = no clear call, values can overlap the other calls; inactive = mostly above about 0.92. Some of the results follow.

Assay: chemical genetic growth profiling, strain panel (AID 1159580);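 also: tested at 20 µM; growth read once vehicle control cultures reached saturation at 30 °C; 1 = growth at the plate median or of vehicle wells; lower values mean less growth of the strain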
Settings: S. cerevisiae deletion strains, growth OD

Measured: normalized growth

CC[C@H]1OC(=O)[C@H](C)[C@@H](O[C@H]2C[C@@](C)(OC)[C@@H](O)[C@H](C)O2)[C@H](C)[C@@H](O[C@@H]2O[C@H](C)C[C@H](N(C)C)[C@H]2O)[C@](C)(O)C[C@@H](C)[C@@H]2N[C@@H](COCCOC)O[C@H]([C@H]2C)[C@]1(C)O
inactive: locus YAL021C, strain ccr4, hits give low values 0.991 | locus YAL026C, strain drs2, hits give low values 0.993 | locus YAL030W, strain snc1, hits give low values 0.999 | locus YBL061C, strain skt5, hits give low values 0.982 | locus YBR009C, strain hhf1, hits give low values 0.995 | locus YBR021W, strain FUR4, hits give low values 1.01 | locus YBR023C, strain chs3, hits give low values 0.993 | locus YBR171W, strain sec66, hits give low values 0.977 | locus YBR229C, strain ROT2, hits give low values 1.01 | locus YBR231C, strain swc5, hits give low values 0.992 | locus YBR279W, strain paf1, hits give low values 0.998 | locus YCL011C, strain gbp2, hits give low values 0.99 | locus YCL016C, strain dcc1, hits give low values 0.985 | locus YCL029C, strain bik1, hits give low values 1.01 | locus YCL061C, strain MRC1, hits give low values 0.982 | locus YCL069W, strain vba3, hits give low values 0.988 | locus YCR088W, strain abp1, hits give low values 0.999 | locus YDL005C, strain med2, hits give low values 0.978 | locus YDL035C, strain GPR1, hits give low values 1.01 | locus YDL040C, strain nat1, hits give low values 0.996 | locus YDL074C, strain BRE1, hits give low values 1.01 | locus YDL101C, strain DUN1, hits give low values 1.05 | locus YDL185W, strain tfp1, hits give low values 1 | locus YDL192W, strain arf1, hits give low values 1.01 | locus YDR001C, strain nth1, hits give low values 0.995 | locus YDR069C, strain doa4, hits give low values 0.995 | locus YDR101C, strain arx1, hits give low values 0.984 | locus YDR137W, strain rgp1, hits give low values 1 | locus YDR159W, strain sac3, hits give low values 0.985 | locus YDR162C, strain NBP2, hits give low values 1 | locus YDR195W, strain ref2 0.966 | locus YDR297W, strain sur2, hits give low values 1 | locus YDR318W, strain mcm21, hits give low values 1.01 | locus YDR334W, strain swr1, hits give low values 0.986 | locus YDR335W, strain msn5, hits give low values 0.998 | locus YDR388W, hits give low values 1.01 | locus YDR392W, strain spt3, hits give low values 0.989 | locus YDR502C, strain sam2, hits give low values 0.997 | locus YEL003W, strain gim4, hits give low values 1 | locus YEL037C, strain rad23, hits give low values 0.997 | locus YEL061C, strain CIN8 (second series), hits give low values 0.998 | locus YEL061C, strain CIN8, hits give low values 1.01 | locus YER015W, strain faa2, hits give low values 1 | locus YER016W, strain bim1, hits give low values 0.987 | locus YER110C, hits give low values 1.01 | locus YER111C, strain swi4, hits give low values 0.991 | locus YER155C, strain BEM2 (second series), hits give low values 0.999 | locus YER155C, strain BEM2, hits give low values 1.01 | locus YER167W, strain BCK2, hits give low values 1 | locus YFR010W, strain ubp6, hits give low values 0.988 | locus YGL078C, strain dbp3, hits give low values 1.01 | locus YGL167C, strain pmr1, hits give low values 0.991 | locus YGL173C, strain kem1, hits give low values 0.984 | locus YGL227W, strain vid30, hits give low values 0.99 | locus YGL240W, strain doc1, hits give low values 0.989 | locus YGL248W, strain PDE1, hits give low values 1.02 | locus YGL253W, strain hxk2, hits give low values 0.998 | locus YGR135W, strain pre9, hits give low values 1.04 | locus YGR252W, strain gcn5, hits give low values 0.991 | locus YHR013C, strain ard1, hits give low values 0.952 | locus YHR027C, strain rpn1, hits give low values 0.983 | locus YHR030C, strain SLT2, hits give low values 1 and 1.04 | locus YHR079C, strain IRE1 (second series), hits give low values 1.01 | locus YHR079C, strain IRE1, hits give low values 1.03 | locus YHR094C, strain hxt1, hits give low values 1.01 | locus YHR129C, strain ARP1, hits give low values 1.01 | locus YHR142W, strain chs7, hits give low values 0.997 | locus YHR200W, strain rpn10, hits give low values 1.01 | locus YIL066C, strain RNR3, hits give low values 1.01 | locus YIL073C, strain SPO22, hits give low values 1.06 | locus YIL125W, strain kgd1, hits give low values 1 | locus YIR030C, strain dcg1, hits give low values 1.02 | locus YJL092W, strain hpr5, hits give low values 0.991 | locus YJL095W, strain BCK1 (second series), hits give low values 0.982 | locus YJL095W, strain BCK1, hits give low values 1.06 and 1 | locus YJL115W, strain asf1, hits give low values 0.995 | locus YJL129C, strain trk1, hits give low values 1.01 | locus YJL134W, strain LCB3, hits give low values 1.01 | locus YJL154C, strain vps35, hits give low values 0.993 | locus YJL164C, strain tpk1, hits give low values 1 | locus YJL166W, strain qcr8, hits give low values 0.993 | locus YJL168C, strain set2, hits give low values 1 | locus YJL187C, strain SWE1 (second series), hits give low values 1.05 | locus YJL187C, strain SWE1, hits give low values 0.991 | locus YJR043C, strain POL32, hits give low values 0.989 | locus YJR066W, strain TOR1, hits give low values 0.982
